In PubChem BioAssay (Tox21):
Values joined by “and” are separate entries in the source; they are usually repeats but may differ in a detail not shown here. Equal values may be shown once. Values without a mark were called inactive. Records with an inconclusive call do not appear. Entries that show only a call come without a potency. Active and inactive are the calls of the source. Unless noted, the call rests on the fitted dose curve.

Key:
[1] = qHTS assay to identify small molecule antagonists of the sonic hedgehog signaling (Shh) pathway (AID 1259369); further: nearly all actives have a fitted effect of over 45% in size; further: potency means the concentration at half of the fitted maximal effect
Procedure, shortened: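 Inhibition of Shh signalling is measured as reduced Gli1-response-element firefly luciferase output in an NIH/3T3-derived stable reporter clone stimulated with conditioned medium for 24hr.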

[2] = qHTS assay to identify small molecule agonists of the androgen receptor (AR) signaling pathway in the presence of an antagonist - cell viability counter screen (AID 1259379; active means well fitted curve in the direction sought with a large enough effect in the repeat runs; an effect the other way counts as inactive or inconclusive; further: nearly all actives have a fitted effect of over 25% in size; further: potency means the concentration at half of the fitted maximal effect)
Procedure, shortened: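 Fluorescence from CellTiter-Fluor, added after 15 hr and read 1 hr later, gave cell viability. Cells were MDA-kb2 exposed to compounds (15 concentrations) in the presence of 3.0uM nilutamide at 37C, 0% CO2.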

[3] = qHTS assay to identify small molecule agonists of the estrogen receptor beta (ER-beta) signaling pathway - cell viability counter screen (AID 1259380; active means well fitted curve in the direction sought with a large enough effect in the repeat runs; an effect the other way counts as inactive or inconclusive; further: nearly all actives have a fitted effect of over 30% in size; further: potency means the concentration at half of the fitted maximal effect)
Procedure, shortened: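 Same-well viability counter screen. Cells: ER-beta-UAS-bla HEK293T, plated 6 hr before compound, in 2% charcoal-stripped FBS. Compound exposure 16 hr, 37C; viability by CellTiter-Glo luminescence after 30 min at room temperature.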

[4] = molecular target: Androgen receptor (Homo sapiens) (UniProt P10275); experiment: qHTS assay to identify small molecule agonists of the androgen receptor (AR) signaling pathway in the presence of an antagonist (AID 1259381); further: nearly all actives have a fitted effect of over 15% in size; further: potency means the concentration at half of the fitted maximal effect
Androgen receptor (Homo sapiens), sequence (P10275 whole entry, looked up): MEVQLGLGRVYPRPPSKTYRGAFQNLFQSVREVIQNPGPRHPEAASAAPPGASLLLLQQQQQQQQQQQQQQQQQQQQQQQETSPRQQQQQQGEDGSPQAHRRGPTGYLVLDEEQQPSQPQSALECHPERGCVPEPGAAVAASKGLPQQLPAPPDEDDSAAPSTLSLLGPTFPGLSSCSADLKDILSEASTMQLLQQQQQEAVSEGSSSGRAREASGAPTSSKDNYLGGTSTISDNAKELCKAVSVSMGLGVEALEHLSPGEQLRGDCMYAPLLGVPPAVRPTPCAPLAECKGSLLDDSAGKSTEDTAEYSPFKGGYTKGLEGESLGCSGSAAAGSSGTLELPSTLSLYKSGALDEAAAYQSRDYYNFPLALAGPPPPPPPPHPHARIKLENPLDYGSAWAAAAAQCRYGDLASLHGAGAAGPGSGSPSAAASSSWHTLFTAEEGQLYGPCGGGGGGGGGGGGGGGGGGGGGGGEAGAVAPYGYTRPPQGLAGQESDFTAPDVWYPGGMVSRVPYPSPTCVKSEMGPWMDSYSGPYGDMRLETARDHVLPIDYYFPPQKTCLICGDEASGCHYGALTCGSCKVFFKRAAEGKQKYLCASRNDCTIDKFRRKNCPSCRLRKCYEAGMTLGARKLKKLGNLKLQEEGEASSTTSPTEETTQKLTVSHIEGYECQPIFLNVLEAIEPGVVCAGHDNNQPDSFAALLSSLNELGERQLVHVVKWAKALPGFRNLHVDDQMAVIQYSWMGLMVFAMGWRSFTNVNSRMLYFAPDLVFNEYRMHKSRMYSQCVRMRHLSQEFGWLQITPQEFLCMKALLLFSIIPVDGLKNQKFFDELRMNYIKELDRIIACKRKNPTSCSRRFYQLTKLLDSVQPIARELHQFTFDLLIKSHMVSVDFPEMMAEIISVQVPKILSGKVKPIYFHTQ
Procedure, shortened: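 Cells are MDA-kb2 (human breast carcinoma, MMTV-luc, AR/GR responsive). Nilutamide is present at 3.0uM final throughout; compounds are added at 15 concentrations and incubated 16hr at 37C before ONE-Glo luminescence detection.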

[5] = qHTS assay to identify small molecule antagonists of the estrogen receptor beta (ER-beta) signaling pathway - cell viability counter screen (AID 1259382; active means well fitted curve in the direction sought with a large enough effect in the repeat runs; an effect the other way counts as inactive or inconclusive; further: nearly all actives have a fitted effect of over 55% in size; further: potency means the concentration at half of the fitted maximal effect)
Procedure, shortened: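 Following a 6 hr plating period, HEK293T cells carrying a UAS-driven beta-lactamase reporter under ER-beta control received compounds and 1nM E2 (final). After 16 hr at 37C and 2 hr substrate loading, CellTiter-Glo luminescence indicated viability.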

[6] = qHTS assay to identify small molecule agonists or antagonists of the thyroid stimulating hormone receptor (TSHR) signaling pathway - wild type cell line counter screen (AID 1259384)
Procedure, shortened: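 Wild-type HEK293 cells were plated 18 h at 37 C/5% CO2, pin-dosed with compound plus Ro20-1724 medium, held 30 min at room temperature, then given cAMP-d2 and anti-cAMP-cryptate; fluorescence was read after 1 h. Fifteen concentrations, triplicate.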

[7] = molecular target: Estrogen receptor (Homo sapiens) (UniProt P03372); experiment: qHTS assay to identify small molecule agonists of the estrogen receptor alpha (ER-alpha) signaling pathway in the presence of an antagonist (AID 1259383); further: nearly all actives have a fitted effect of over 15% in size; further: potency means the concentration at half of the fitted maximal effect; on activation: top concentration of the series differs between compounds
Estrogen receptor (Homo sapiens), sequence (P03372 whole entry, looked up): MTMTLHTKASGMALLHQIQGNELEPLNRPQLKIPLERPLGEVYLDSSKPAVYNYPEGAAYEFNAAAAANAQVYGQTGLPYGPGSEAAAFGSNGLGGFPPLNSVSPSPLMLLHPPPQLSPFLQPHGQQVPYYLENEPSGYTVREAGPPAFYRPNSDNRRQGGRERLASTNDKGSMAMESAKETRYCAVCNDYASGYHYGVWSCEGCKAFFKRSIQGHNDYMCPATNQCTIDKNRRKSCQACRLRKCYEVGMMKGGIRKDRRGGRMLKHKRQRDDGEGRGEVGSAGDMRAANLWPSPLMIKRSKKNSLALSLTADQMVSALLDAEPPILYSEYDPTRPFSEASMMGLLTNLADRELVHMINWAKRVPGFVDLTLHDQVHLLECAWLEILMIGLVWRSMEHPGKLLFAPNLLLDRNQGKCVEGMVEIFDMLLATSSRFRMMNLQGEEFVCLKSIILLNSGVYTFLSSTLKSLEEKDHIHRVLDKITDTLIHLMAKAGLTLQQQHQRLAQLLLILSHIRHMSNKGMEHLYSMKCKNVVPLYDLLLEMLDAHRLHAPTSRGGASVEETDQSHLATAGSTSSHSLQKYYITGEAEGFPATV
Procedure, shortened: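 Cells are hormone-deprived for 5 days (charcoal-stripped FBS, no phenol red), plated for 24hr, spiked with 10.0nM ICI-182,780, then dosed at 15 concentrations. After 22hr at 37C, ONE-Glo luminescence reports ERE-luciferase activity.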

[8] = molecular target: Thyrotropin receptor (Homo sapiens) (UniProt P16473); experiment: qHTS assay to identify small molecule antagonists of the thyroid stimulating hormone receptor (TSHR) signaling pathway (AID 1259385); further: nearly all actives have a fitted effect of over 20% in size; further: potency means the concentration at half of the fitted maximal effect
Thyrotropin receptor (Homo sapiens), sequence (P16473 whole entry, looked up): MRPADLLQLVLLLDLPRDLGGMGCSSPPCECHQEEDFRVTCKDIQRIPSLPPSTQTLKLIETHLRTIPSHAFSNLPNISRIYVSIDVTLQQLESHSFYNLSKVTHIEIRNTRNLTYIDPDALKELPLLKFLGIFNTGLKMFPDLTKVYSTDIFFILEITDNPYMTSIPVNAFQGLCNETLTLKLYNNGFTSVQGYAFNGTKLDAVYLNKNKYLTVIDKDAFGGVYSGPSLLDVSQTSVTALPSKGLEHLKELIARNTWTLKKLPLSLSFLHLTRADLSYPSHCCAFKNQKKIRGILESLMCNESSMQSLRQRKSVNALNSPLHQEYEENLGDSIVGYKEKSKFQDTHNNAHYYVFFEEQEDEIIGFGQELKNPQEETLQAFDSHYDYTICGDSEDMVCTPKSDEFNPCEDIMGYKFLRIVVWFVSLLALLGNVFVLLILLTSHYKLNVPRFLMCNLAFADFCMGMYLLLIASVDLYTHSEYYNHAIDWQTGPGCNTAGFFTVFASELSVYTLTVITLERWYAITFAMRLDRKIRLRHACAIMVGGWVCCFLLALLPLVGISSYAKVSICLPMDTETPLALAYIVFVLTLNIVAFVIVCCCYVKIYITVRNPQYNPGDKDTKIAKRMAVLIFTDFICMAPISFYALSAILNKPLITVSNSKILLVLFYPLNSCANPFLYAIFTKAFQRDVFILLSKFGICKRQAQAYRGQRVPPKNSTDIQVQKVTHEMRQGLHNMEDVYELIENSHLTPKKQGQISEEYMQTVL
Procedure, shortened: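 TSHR-HEK293 cells were plated and held 18 h at 37C/5% CO2, then given compound plus Ro20-1724 and stimulated with TSH at 1.5 ng/mL final. After 30 min at room temperature, cAMP was detected with cAMP-d2/anti-cAMP-cryptate (1 h) by fluorescence.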

Row | SMILES | Potency [1] | Potency [2] | Potency [3] | Potency [4] | Potency [5] | outcome [6] | Potency [7] | Potency [8] | activation [4] | activation [7] | cAMP activity change [6]
1 | C[C@]12CC[C@H](O)C[C@H]1CC[C@@H]1[C@@H]2C[C@@H](O)[C@]2(C)[C@@H](C3=CC(=O)OC3)CC[C@]12O | inactive | inactive | 1.09 µM (active) | 2.73 µM (active) | 0.77 µM (active) | inactive |  |  |  |  | 
2 | CC(=O)C(Cl)(Cl)Cl | 5.9 µM (active) | 20.9 µM (active) | inactive | inactive | inactive | inactive | inactive |  |  |  | 
3 | ClC1=C(Cl)[C@]2(Cl)[C@H]3[C@H]([C@H]4C=C[C@H]3C4)[C@@]1(Cl)C2(Cl)Cl | inactive | inactive | inactive |  | inactive | inactive | inactive | inactive |  |  | 
4 | [CH3][Hg][Cl] | 34.3 µM (active) | 21.6 µM (active) | 60.9 µM (active) | inactive | inactive | inactive | inactive | 17.2 µM (active) |  |  | 
5 | N#CSCSC#N | 2.79 µM (active) and 2.41 µM (active) | 70.1 µM (active) and 67.9 µM (active) | 27.9 µM (active) and 27 µM (active) | inactive | 55.7 µM (active) and 48.1 µM (active) | inactive |  | 55.7 µM (active) |  |  | 
6 | Oc1ccc(C2(c3ccc(O)cc3)CCCCC2)cc1 | 46 µM (active) | inactive | 57.9 µM (active) |  | 57.9 µM (active) | inactive | 14.5 µM (active) |  |  |  | 
7 | N#Cc1c(-c2ccc(Cl)cc2)[nH]c(C(F)(F)F)c1Br | 0.77 µM (active) | 0.969 µM (active) | 24.3 µM (active) | inactive |  | inactive | inactive | inactive |  |  | 
8 | CCN(CC)C(=S)[S-].CCN(CC)C(=S)[S-].[Zn+2] | 0.481 µM (active) | 60.6 µM (active) | 2.71 µM (active) |  | 2.15 µM (active) | inactive | inactive | 68 µM (active) |  |  | 
9 | [Cl][Sn]([c]1ccccc1)([c]1ccccc1)[c]1ccccc1 | 0.206 µM (active) | 1.16 µM (active) | 0.82 µM (active) |  | 0.82 µM (active) |  |  |  | -10.8% [at 19 µM] | -14.6% [at 19 µM] | 23.5% [at 18.9 µM]
10 | CC(=O)[O-].CC(=O)[O-].O.O.[Cd+2] | 1.07 µM (active) | inactive | 60.3 µM (active) |  | 53.7 µM (active) |  |  |  |  |  | 
11 | ClCc1ccc(Cl)cc1Cl | inactive | inactive | inactive |  | inactive | inactive | inactive | inactive |  |  | 
12 | CC(=[OH+])/C=C(/C)[O-].CC(=[OH+])/C=C(\C)[O-].CC(=[OH+])/C=C(\C)[O-].[Al] | inactive | inactive | inactive |  | inactive |  | inactive |  |  |  | 
13 | O=[N+]([O-])O.O=[N+]([O-])O.[Cd] | 1.72 µM (active) | inactive |  |  | 54.5 µM (active) | inactive |  | inactive |  |  | 
14 | S=C(SSC(=S)N1CCCCC1)N1CCCCC1 | 5.96 µM (active) | inactive | 0.188 µM (active) |  |  | inactive |  | inactive |  |  | 
15 | CCCCCCCCCCCCCC[P+](CCCCCC)(CCCCCC)CCCCCC (tested in a mixture with another compound) | 0.969 µM (active) | 8.63 µM (active) |  |  | 27.3 µM (active) | inactive | inactive |  |  |  | 
16 | Cl/C=C\CCl | inactive | inactive | inactive |  | inactive | inactive |  | inactive |  |  | 
17 | Oc1ccccc1Br | inactive | inactive | inactive |  |  |  | inactive |  |  |  | 
18 | ClC(Cl)=C(c1ccc(Cl)cc1)c1ccc(Cl)cc1 | inactive | inactive |  |  | inactive | inactive | inactive | 28 µM (active) |  |  | 
19 | O=C(O)c1cc[c]([Hg][Cl])cc1 | 1.72 µM (active) | inactive |  |  |  | inactive | inactive | inactive |  |  | 
20 | O=[N+]([O-])c1cc([N+](=O)[O-])c2ccccc2c1 | 1.22 µM (active) | inactive |  | inactive | inactive | inactive |  | inactive |  |  | 
